A short description of experiment [1]: Drug repurposing screens with cells derived from glioblastoma tumor samples (AID 1345199). Further: nearly all actives have a fitted effect of over 40% in size. Further: potency means the concentration at half of the fitted maximal effect. On activity, negative = cell killing: on the % scale 0 is the no-effect control and ±100 the full control effect. The conditions noted are these: GBM patient neurospheres viability, ATP luminescence, 48 h. The method in brief: (§1)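 Four patient lines of CD133+ GBM neurospheres were screened at several concentrations; hits were retested in those lines plus three slower-growing GBM lines, using 48-hour treatment and ATP-based viability.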

A further experiment deals with astro (control astrocytes). The experiment is described as above. The conditions noted are these: viability, ATP luminescence, 48 h; series mostly up to 45.9 µM. The method in brief:
as §1

Experiment [2] concerns the target Nuclear receptor subfamily 1 group I member 2 (Rattus norvegicus) (UniProt Q9R1A7). As to the kind of experiment: qHTS assay for small molecule activators of the rat pregnane X receptor (rPXR) signaling pathway (AID 651751; call rule not given here; further: 0% is about no effect). The conditions noted are these: rPXR reporter cells, luciferase (One-Glo), 24 h. A general note: Quantitative high-throughput screening tests each substance at several concentrations.

Experiment [3] in a line: qHTS assay for small molecule activators of the human pregnane X receptor (PXR) signaling pathway (AID 720659; call rule not given here; further: 0% is about no effect). The conditions noted are these: DPX-2 HepG2 CYP3A4-luciferase, 24 h; series mostly up to 92.3 µM.
The mark [4] stands for this setting: at 45.9 µM (top of the series), tumour line B.
Where [5] appears, read: at 45.9 µM (top of the series), tumour line D.
Setting [6] is: at 46.1 µM (top of the series), tumour line C.
[7] abbreviates: at 46 µM (top of the series), tumour line A.

Structures are written as SMILES. Where “and” joins values, the source holds several entries; their conditions need not be identical. Identical values can stand only once. A number with no mark means an inactive call. Inconclusive results are not listed. Calls of active or inactive are those of the source. Unless noted, the call rests on the fitted dose curve; in most records, active means well fitted inhibition curve with a large enough effect; inconclusive means small, poorly fitted or top-dose-only effect; inactive means flat fitted curve, though single readings scatter.

Nuclear receptor subfamily 1 group I member 2 (Rattus norvegicus), sequence (Q9R1A7 whole entry, looked up): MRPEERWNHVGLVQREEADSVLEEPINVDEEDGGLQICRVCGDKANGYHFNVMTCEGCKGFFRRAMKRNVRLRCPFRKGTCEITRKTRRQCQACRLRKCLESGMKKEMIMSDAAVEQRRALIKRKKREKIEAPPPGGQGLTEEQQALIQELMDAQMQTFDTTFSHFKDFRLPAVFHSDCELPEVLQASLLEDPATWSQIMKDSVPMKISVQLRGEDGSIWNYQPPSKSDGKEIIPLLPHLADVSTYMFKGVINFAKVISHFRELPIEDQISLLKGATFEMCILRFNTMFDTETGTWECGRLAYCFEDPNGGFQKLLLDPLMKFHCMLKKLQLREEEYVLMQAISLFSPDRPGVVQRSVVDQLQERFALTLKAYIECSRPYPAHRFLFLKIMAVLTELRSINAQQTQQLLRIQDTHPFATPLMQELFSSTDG

As to `O=C1c2cccc3c2[C@H](CCC3)CN1[C@@H]1CN2CCC1CC2`, the activity, negative = cell killing in experiment [1] (setting [4]) is -28.4%. For the same compound, the Potency in experiment [1] (tumour line A) and in experiment [1] (tumour line D) was 11.2 µM (active) in each case. Further, the Potency result in the experiment on astro was “inactive”.

`Cc1ccc(-c2ncc(Cl)cc2-c2ccc(S(C)(=O)=O)cc2)cn1`: the activity, negative = cell killing in experiment [1] (setting [4]) is -0.088%; in experiment [1] (setting [5]), -1.02%; in experiment [1] (setting [6]), -0.632%. In addition, the Potency result in the experiment on astro was “inactive”.

As for `CC(C)Nc1cccnc1N1CCN(C(=O)c2cc3cc(NS(C)(=O)=O)ccc3[nH]2)CC1`, the activity, negative = cell killing in experiment [1] (setting [4]) is -14.1%; in experiment [1] (setting [5]), 0.603%. In addition, the Potency entry with astro was “inactive”.

For the compound `Cc1cccc(C)c1NC(=O)CN1CCCC1`, the activity, negative = cell killing is -9.15% in experiment [1] (setting [4]), 5.92% in experiment [1] (setting [5]) and -8.15% in experiment [1] (setting [6]). Besides, the Potency result in the experiment on astro was “inactive”.

As to `CCOC(=O)[C@H](CCc1ccccc1)N[C@@H](C)C(=O)N1[C@H](C(=O)O)C[C@H]2CCCC[C@@H]21`, the activity, negative = cell killing in experiment [1] (setting [5]) was 2.82%; in experiment [1] (setting [7]), -15.6%; in experiment [1] (setting [6]), 1.22% and -4.13%. Also, in the experiment with astro, the Potency result is “inactive”.

For `C[C@@H](O)[C@H]1C(=O)N2C(C(=O)O)=C([C@H]3CCCO3)S[C@H]12`, the values for the activity, negative = cell killing in experiment [1] (setting [4]), in experiment [1] (setting [5]) and in experiment [1] (setting [6]) were -7.31%, -12.1% and -5.94%, respectively. The Potency result in the experiment on astro is “inactive”.

In the case of `CNCCc1ccccn1`, the activity, negative = cell killing is -4.84% in experiment [1] (at 20 µM (top of the series), tumour line C); -4.42% in experiment [1] (at 21.2 µM (top of the series), tumour line B); -9.97% in experiment [1] (at 21.2 µM (top of the series), tumour line D). Also, in the experiment with astro, the Potency entry is “inactive”.

As for `CC[N+](C)(CC)CCOC(=O)C(O)(c1ccccc1)C1CCCCC1` (stereo not given), the activity, negative = cell killing in experiment [1] (setting [4]) was 4.51%; in experiment [1] (setting [5]) it was -27.2%; in experiment [1] (setting [6]), -9.68%. Also, the Potency entry in the experiment on astro was “inactive”.

On to `Nc1nc(-c2ccccc2)c(Br)c(=O)[nH]1`, for which the results for the activity, negative = cell killing in experiment [1] (setting [4]), in experiment [1] (setting [5]) and in experiment [1] (setting [7]) were -8.97%, -11.4% and -28.3%, respectively. Besides, the Potency result in the experiment with astro was “inactive”.

As for `CCCCN1C[C@H](O)[C@@H](O)[C@H](O)[C@H]1CO`, the values for the activity, negative = cell killing in experiment [1] (setting [4]), in experiment [1] (setting [5]) and in experiment [1] (setting [6]) were -11.2%, -2.4% and -21.4%, respectively. For the same compound, the Potency result in the experiment with astro is “inactive”.

Regarding `Cl/C(=C\n1cncn1)c1ccc(Cl)cc1Cl`, the activity, negative = cell killing in experiment [1] (setting [4]) was -7.02%; in experiment [1] (setting [5]), -2.18%; in experiment [1] (setting [6]), -23.5%. Moreover, the Potency entry in the experiment on astro is “inactive”.

For `CCCCOC(=O)CC(CC(=O)OCCCC)(OC(C)=O)C(=O)OCCCC`, the activity, negative = cell killing is -5.84% in experiment [1] (setting [4]), -7.23% in experiment [1] (setting [5]) and -12.4% in experiment [1] (setting [6]). Moreover, the Potency entry in the experiment with astro was “inactive”. Moreover, the max response in experiment [2] is 12%.

Consider `COc1ccc(C(=O)c2ccccc2)c(O)c1`, for which the activity, negative = cell killing in experiment [1] (setting [4]) is 1.18%; in experiment [1] (setting [5]) it was -2.35%; in experiment [1] (setting [6]), -6.38%. Further, the Potency result in the experiment with astro is “inactive”. For the same compound, the max response in experiment [2] is 7.56% and 2.38%.

Regarding `CCCCCCCC/C=C\CCCCCCCCN`, the activity, negative = cell killing was -5.85% in experiment [1] (setting [4]), -1.47% in experiment [1] (setting [5]) and -19.7% in experiment [1] (setting [6]). The Potency result in the experiment on astro was “inactive”. Moreover, the max response in experiment [2] was 3.35%. Besides, the compound was called inactive in experiment [3].

For `COc1cc([C@H]2Oc3cc([C@H]4Oc5cc(O)cc(O)c5C(=O)[C@@H]4O)ccc3O[C@@H]2CO)ccc1O`, the activity, negative = cell killing in experiment [1] (setting [4]) is -0.835%; in experiment [1] (setting [5]), -13.1%; in experiment [1] (setting [6]), -7.07%. The compound was called inactive in experiment [3].

On to `C#C[C@]1(O)CC[C@H]2[C@@H]3CCC4=CC(=O)CC[C@@H]4[C@H]3CC[C@@]21CC`, for which the values for the activity, negative = cell killing in experiment [1] (setting [4]), in experiment [1] (setting [5]) and in experiment [1] (setting [6]) were -8.91%, -3.36% and 6%, respectively. Besides, the Potency entry in the experiment with astro is “inactive”.

Regarding `CCCCN=C(N)N=C(N)N`, the activity, negative = cell killing in experiment [1] (setting [4]) is -13.5%; in experiment [1] (setting [5]), -11%; in experiment [1] (setting [6]), -8.24%. In addition, the Potency result with astro is “inactive”.

Regarding `CCCCCCCCCCCCCCCCO`, the activity, negative = cell killing in experiment [1] (setting [4]) was -2.36%; in experiment [1] (setting [5]) it was 5.55%; in experiment [1] (setting [6]), 3.59%. Also, in the experiment with astro, the Potency entry is “inactive”. Besides, in experiment [2], the max response is 0.781%. Besides, in experiment [3], the result was inactive.

As for `O=C(O)c1ccc(S(=O)(=O)N(Cl)Cl)cc1`, the activity, negative = cell killing is -12% in experiment [1] (setting [4]), -8.56% in experiment [1] (setting [5]) and -26.9% in experiment [1] (setting [6]). Further, in the experiment on astro, the Potency entry is “inactive”. In addition, in experiment [2], the max response is 3.23%. The call in experiment [3] was inactive.

Take `O=C1[C@H](CC[C@H](O)c2ccc(F)cc2)[C@@H](c2ccc(O)cc2)N1c1ccc(F)cc1`: the activity, negative = cell killing was -11.2% in experiment [1] (setting [4]), -13.5% in experiment [1] (setting [5]) and 1.66% in experiment [1] (setting [6]). Moreover, the Potency result in the experiment with astro is “inactive”.

In the case of `FC1(F)C(F)(F)C(F)(F)C2(F)C(F)(F)C(F)(F)C(F)(F)C(F)(F)C2(F)C1(F)F` (stereo not given), the activity, negative = cell killing in experiment [1] (setting [4]) was -14.2%; in experiment [1] (setting [5]), -0.34%; in experiment [1] (setting [6]), -17%. Also, the Potency entry in the experiment on astro was “inactive”.

For the compound `CCCCCCCCOc1ccc(C(=O)c2ccccc2)c(O)c1`, the activity, negative = cell killing in experiment [1] (setting [4]) is -18.7%; in experiment [1] (setting [5]), -9.16%; in experiment [1] (setting [6]), -24.6%. Further, in the experiment with astro, the Potency result was “inactive”. Also, in experiment [2], the max response is -1.61%. The compound was classed as inactive in experiment [3].

Regarding `CC(C)NCC(O)c1ccc2ccccc2c1` (stereo not given), the activity, negative = cell killing in experiment [1] (setting [4]) was -12.4%; in experiment [1] (setting [5]), -5.15%; in experiment [1] (setting [6]), -5.59%. In addition, in the experiment with astro, the Potency entry was “inactive”.

Turning to `C=CCN1CCc2nc(N)sc2CC1`, the activity, negative = cell killing in experiment [1] (setting [4]) was -26.9%; in experiment [1] (setting [5]), -19.4%; in experiment [1] (setting [6]), -3.6%. In the experiment with astro, the Potency result was “inactive”.

For the origin of these results see PubChem BioAssay (NCATS).
